Measurements taken from paper PMC7862700, “An all-to-all approach to the identification of sequence-specific readers for epigenetic DNA modifications on cytosine”.

How the values were obtained:
Experiment in all cases: DAPPL (digital affinity profiling via proximity ligation, sequencing); 10 mM Tris-HCl pH 7.5, 50 mM NaCl, 1 mM DTT, 4% glycerol, room temperature, 30 min; GST-TFs on glutathione beads, 16-mer random dsDNA library, 0.1% formaldehyde crosslink after washing; high values mean tight binding
Conditions in all cases: protein: recombinant; tags: N-terminal GST; dsDNA, one strand shown
ERF = molecular target: T1, ERF (Homo sapiens, UniProt P50548 1-548)
T1 sequence: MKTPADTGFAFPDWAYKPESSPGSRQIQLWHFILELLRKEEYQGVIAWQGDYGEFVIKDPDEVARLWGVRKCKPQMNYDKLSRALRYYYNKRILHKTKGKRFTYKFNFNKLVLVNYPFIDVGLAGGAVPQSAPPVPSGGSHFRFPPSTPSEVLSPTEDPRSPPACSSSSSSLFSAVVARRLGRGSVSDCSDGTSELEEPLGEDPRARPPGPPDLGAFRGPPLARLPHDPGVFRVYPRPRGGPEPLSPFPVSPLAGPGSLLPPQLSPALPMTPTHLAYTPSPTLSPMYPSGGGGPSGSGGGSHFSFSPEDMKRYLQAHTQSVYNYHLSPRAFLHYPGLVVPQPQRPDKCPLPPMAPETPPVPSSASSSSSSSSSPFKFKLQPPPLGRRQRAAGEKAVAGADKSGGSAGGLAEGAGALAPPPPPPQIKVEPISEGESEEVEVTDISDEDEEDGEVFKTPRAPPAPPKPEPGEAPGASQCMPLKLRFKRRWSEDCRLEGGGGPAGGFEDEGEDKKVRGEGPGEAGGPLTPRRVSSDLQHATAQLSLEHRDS
Procedure, shortened: (§1)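 Human transcription factors fused to GST were expressed in yeast, captured on glutathione beads, given DNA barcodes and pooled with a GST-only negative control. Pools were incubated with 200 nmole of a 16-mer random double-stranded DNA library in Tris/NaCl/DTT/glycerol buffer at room temperature for 30 min. They were then washed, crosslinked with 0.1% formaldehyde, proximity-ligated (BsaI/T4 ligase, 1 h, 37 °C), PCR-amplified and sequenced on an Illumina NextSeq500. Binding signal is each 6-mer's read frequency for a factor divided by its frequency for the GST control.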

ETV3L = molecular target: T2, ETV3L (Homo sapiens, UniProt Q6ZN32 1-361)
T2 sequence: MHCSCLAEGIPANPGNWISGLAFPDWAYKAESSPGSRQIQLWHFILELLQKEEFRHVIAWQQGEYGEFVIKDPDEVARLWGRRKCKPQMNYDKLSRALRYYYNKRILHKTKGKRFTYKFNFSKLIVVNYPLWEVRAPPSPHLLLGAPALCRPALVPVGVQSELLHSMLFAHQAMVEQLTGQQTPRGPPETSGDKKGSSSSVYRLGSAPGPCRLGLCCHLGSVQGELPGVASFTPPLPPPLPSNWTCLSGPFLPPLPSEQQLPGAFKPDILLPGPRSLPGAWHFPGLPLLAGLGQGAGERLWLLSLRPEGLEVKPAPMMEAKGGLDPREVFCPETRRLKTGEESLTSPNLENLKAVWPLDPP
Procedure, shortened: as §1

ETS2 = molecular target: T3, ETS2 (Homo sapiens, UniProt P15036 1-469)
T3 sequence: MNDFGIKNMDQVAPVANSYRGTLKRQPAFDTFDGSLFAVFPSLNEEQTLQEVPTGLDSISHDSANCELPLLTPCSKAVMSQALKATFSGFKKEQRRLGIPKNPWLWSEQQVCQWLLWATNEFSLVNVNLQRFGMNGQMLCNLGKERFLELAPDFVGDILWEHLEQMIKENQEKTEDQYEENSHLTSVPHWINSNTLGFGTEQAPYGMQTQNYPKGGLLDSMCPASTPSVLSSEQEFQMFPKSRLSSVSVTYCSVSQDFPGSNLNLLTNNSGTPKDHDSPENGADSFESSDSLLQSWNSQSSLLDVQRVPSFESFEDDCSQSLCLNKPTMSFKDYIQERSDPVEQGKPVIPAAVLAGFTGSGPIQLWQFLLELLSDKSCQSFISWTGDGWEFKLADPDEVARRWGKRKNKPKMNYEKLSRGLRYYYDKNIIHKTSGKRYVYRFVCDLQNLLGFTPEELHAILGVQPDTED
Procedure, shortened: as §1

SPDEF = molecular target: T4, SPDEF (Homo sapiens, UniProt O95238 1-335)
T4 sequence: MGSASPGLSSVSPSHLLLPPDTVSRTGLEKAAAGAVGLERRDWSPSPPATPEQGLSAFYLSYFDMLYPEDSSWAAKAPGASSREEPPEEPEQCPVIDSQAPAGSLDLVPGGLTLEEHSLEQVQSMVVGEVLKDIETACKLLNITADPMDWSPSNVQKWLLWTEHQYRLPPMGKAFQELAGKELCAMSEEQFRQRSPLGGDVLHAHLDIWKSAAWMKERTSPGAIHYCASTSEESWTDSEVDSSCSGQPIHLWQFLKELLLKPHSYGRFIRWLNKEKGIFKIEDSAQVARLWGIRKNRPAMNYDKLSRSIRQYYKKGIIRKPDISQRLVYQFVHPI
Procedure, shortened: as §1

ETV7 = molecular target: T5, ETV7 (Homo sapiens, UniProt Q9Y603 1-341)
T5 sequence: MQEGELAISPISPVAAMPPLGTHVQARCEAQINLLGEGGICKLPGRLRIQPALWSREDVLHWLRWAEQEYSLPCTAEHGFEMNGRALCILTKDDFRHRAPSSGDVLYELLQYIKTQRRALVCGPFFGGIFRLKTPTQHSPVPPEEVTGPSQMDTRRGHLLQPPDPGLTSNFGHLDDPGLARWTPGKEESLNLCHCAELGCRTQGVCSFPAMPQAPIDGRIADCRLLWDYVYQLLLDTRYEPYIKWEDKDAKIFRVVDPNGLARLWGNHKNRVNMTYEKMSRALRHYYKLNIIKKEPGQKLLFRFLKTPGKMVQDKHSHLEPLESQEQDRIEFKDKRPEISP
Procedure, shortened: as §1

ELF5 = molecular target: T6, ELF5 (Homo sapiens, UniProt Q9UKW6-2 1-255)
T6 sequence: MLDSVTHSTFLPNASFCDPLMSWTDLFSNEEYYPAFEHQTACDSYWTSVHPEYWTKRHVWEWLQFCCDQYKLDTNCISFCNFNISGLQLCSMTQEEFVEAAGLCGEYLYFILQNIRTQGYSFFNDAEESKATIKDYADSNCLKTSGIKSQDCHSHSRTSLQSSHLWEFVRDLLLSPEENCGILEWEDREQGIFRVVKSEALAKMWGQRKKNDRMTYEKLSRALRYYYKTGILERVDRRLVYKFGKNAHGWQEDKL
Procedure, shortened: as §1

ETV3 = molecular target: T7, ETV3 (Homo sapiens, UniProt P41162-2 1-143)
T7 sequence: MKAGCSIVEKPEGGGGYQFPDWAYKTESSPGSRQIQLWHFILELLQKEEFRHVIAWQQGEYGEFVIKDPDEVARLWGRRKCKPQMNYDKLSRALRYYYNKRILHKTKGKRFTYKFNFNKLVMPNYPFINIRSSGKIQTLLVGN
Procedure, shortened: as §1

ETV6 = ETV6 (Homo sapiens, UniProt P41212 1-452)
Procedure, shortened: as §1

ETV6, sequence (P41212 whole entry): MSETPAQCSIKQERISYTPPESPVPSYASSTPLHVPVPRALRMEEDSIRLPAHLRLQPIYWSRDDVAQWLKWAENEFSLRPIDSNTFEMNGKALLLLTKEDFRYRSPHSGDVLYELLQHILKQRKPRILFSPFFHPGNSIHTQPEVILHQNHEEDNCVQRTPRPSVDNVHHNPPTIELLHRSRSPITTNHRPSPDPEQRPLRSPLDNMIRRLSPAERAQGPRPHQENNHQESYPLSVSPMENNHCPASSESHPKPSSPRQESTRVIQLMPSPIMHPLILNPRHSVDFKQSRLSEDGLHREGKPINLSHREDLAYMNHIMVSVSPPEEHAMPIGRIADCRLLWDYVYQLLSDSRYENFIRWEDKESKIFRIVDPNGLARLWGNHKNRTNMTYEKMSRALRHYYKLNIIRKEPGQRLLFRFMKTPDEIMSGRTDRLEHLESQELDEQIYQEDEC

CGTTTT
binding signal (ERF): 1.15 fold enrichment (6-mer frequency, TF over GST control)
binding signal (ETV3L): 1.29 fold enrichment (6-mer frequency, TF over GST control)
binding signal (ETS2): 1.16 fold enrichment (6-mer frequency, TF over GST control)
binding signal (SPDEF): 1.14 fold enrichment (6-mer frequency, TF over GST control)
binding signal (ETV7): 1.25 fold enrichment (6-mer frequency, TF over GST control)
binding signal (ELF5): 1.14 fold enrichment (6-mer frequency, TF over GST control)
binding signal (ETV3): 1.21 fold enrichment (6-mer frequency, TF over GST control)
binding signal (ETV6): 1.24 fold enrichment (6-mer frequency, TF over GST control)

TTTATA
binding signal (ERF): 1.4 fold enrichment (6-mer frequency, TF over GST control)
binding signal (ETV3L): 1.42 fold enrichment (6-mer frequency, TF over GST control)
binding signal (ETS2): 1.4 fold enrichment (6-mer frequency, TF over GST control)
binding signal (SPDEF): 1.3 fold enrichment (6-mer frequency, TF over GST control)
binding signal (ETV7): 1.43 fold enrichment (6-mer frequency, TF over GST control)
binding signal (ELF5): 1.27 fold enrichment (6-mer frequency, TF over GST control)
binding signal (ETV3): 1.32 fold enrichment (6-mer frequency, TF over GST control)
binding signal (ETV6): 1.38 fold enrichment (6-mer frequency, TF over GST control)

CTCATT
binding signal (ERF): 1.35 fold enrichment (6-mer frequency, TF over GST control)
binding signal (ETV3L): 1.47 fold enrichment (6-mer frequency, TF over GST control)
binding signal (ETS2): 1.49 fold enrichment (6-mer frequency, TF over GST control)
binding signal (SPDEF): 1.33 fold enrichment (6-mer frequency, TF over GST control)
binding signal (ETV7): 1.29 fold enrichment (6-mer frequency, TF over GST control)
binding signal (ELF5): 1.5 fold enrichment (6-mer frequency, TF over GST control)
binding signal (ETV3): 1.39 fold enrichment (6-mer frequency, TF over GST control)
binding signal (ETV6): 1.45 fold enrichment (6-mer frequency, TF over GST control)

TTACCC
binding signal (ERF): 1.35 fold enrichment (6-mer frequency, TF over GST control)
binding signal (ETV3L): 1.26 fold enrichment (6-mer frequency, TF over GST control)
binding signal (ETS2): 1.42 fold enrichment (6-mer frequency, TF over GST control)
binding signal (SPDEF): 1.33 fold enrichment (6-mer frequency, TF over GST control)
binding signal (ETV7): 1.41 fold enrichment (6-mer frequency, TF over GST control)
binding signal (ELF5): 1.43 fold enrichment (6-mer frequency, TF over GST control)
binding signal (ETV3): 1.35 fold enrichment (6-mer frequency, TF over GST control)
binding signal (ETV6): 1.29 fold enrichment (6-mer frequency, TF over GST control)

TACCTA
binding signal (ERF): 1.25 fold enrichment (6-mer frequency, TF over GST control)
binding signal (ETV3L): 1.28 fold enrichment (6-mer frequency, TF over GST control)
binding signal (ETS2): 1.31 fold enrichment (6-mer frequency, TF over GST control)
binding signal (SPDEF): 1.19 fold enrichment (6-mer frequency, TF over GST control)
binding signal (ETV7): 1.27 fold enrichment (6-mer frequency, TF over GST control)
binding signal (ELF5): 1.23 fold enrichment (6-mer frequency, TF over GST control)
binding signal (ETV3): 1.2 fold enrichment (6-mer frequency, TF over GST control)
binding signal (ETV6): 1.29 fold enrichment (6-mer frequency, TF over GST control)

TTTGAA
binding signal (ERF): 1.11 fold enrichment (6-mer frequency, TF over GST control)
binding signal (ETV3L): 1.19 fold enrichment (6-mer frequency, TF over GST control)
binding signal (ETS2): 1.23 fold enrichment (6-mer frequency, TF over GST control)
binding signal (SPDEF): 1.15 fold enrichment (6-mer frequency, TF over GST control)
binding signal (ETV7): 1.17 fold enrichment (6-mer frequency, TF over GST control)
binding signal (ELF5): 1.1 fold enrichment (6-mer frequency, TF over GST control)
binding signal (ETV3): 1.22 fold enrichment (6-mer frequency, TF over GST control)
binding signal (ETV6): 1.23 fold enrichment (6-mer frequency, TF over GST control)

AATACC
binding signal (ERF): 1.29 fold enrichment (6-mer frequency, TF over GST control)
binding signal (ETV3L): 1.15 fold enrichment (6-mer frequency, TF over GST control)
binding signal (ETS2): 1.21 fold enrichment (6-mer frequency, TF over GST control)
binding signal (SPDEF): 1.11 fold enrichment (6-mer frequency, TF over GST control)
binding signal (ETV7): 1.21 fold enrichment (6-mer frequency, TF over GST control)
binding signal (ELF5): 1.17 fold enrichment (6-mer frequency, TF over GST control)
binding signal (ETV3): 1.17 fold enrichment (6-mer frequency, TF over GST control)
binding signal (ETV6): 1.16 fold enrichment (6-mer frequency, TF over GST control)

ATGTCT
binding signal (ERF): 1.38 fold enrichment (6-mer frequency, TF over GST control)
binding signal (ETV3L): 1.27 fold enrichment (6-mer frequency, TF over GST control)
binding signal (ETS2): 1.28 fold enrichment (6-mer frequency, TF over GST control)
binding signal (SPDEF): 1.26 fold enrichment (6-mer frequency, TF over GST control)
binding signal (ETV7): 1.12 fold enrichment (6-mer frequency, TF over GST control)
binding signal (ELF5): 1.35 fold enrichment (6-mer frequency, TF over GST control)
binding signal (ETV3): 1.26 fold enrichment (6-mer frequency, TF over GST control)
binding signal (ETV6): 1.23 fold enrichment (6-mer frequency, TF over GST control)
